Active and inactive are the calls of the source.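 Rule for the calls: active = IC50, the dose giving half inhibition, at or below 10 µM; inconclusive = IC50 above 10 µM up to 20 µM; inactive = IC50 over 20 µM.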
Target: Ubiquitin-like modifier-activating enzyme 1 (Homo sapiens) (UniProt P22314)
Experiment: inhibition of ubiquitin E1 thioester formation – biochemical, gel-based, fluorescent Ub (AID 1347406)
Conditions: fluorescent Ub gel imaging

Ubiquitin-like modifier-activating enzyme 1 (Homo sapiens), sequence (P22314 whole entry, looked up): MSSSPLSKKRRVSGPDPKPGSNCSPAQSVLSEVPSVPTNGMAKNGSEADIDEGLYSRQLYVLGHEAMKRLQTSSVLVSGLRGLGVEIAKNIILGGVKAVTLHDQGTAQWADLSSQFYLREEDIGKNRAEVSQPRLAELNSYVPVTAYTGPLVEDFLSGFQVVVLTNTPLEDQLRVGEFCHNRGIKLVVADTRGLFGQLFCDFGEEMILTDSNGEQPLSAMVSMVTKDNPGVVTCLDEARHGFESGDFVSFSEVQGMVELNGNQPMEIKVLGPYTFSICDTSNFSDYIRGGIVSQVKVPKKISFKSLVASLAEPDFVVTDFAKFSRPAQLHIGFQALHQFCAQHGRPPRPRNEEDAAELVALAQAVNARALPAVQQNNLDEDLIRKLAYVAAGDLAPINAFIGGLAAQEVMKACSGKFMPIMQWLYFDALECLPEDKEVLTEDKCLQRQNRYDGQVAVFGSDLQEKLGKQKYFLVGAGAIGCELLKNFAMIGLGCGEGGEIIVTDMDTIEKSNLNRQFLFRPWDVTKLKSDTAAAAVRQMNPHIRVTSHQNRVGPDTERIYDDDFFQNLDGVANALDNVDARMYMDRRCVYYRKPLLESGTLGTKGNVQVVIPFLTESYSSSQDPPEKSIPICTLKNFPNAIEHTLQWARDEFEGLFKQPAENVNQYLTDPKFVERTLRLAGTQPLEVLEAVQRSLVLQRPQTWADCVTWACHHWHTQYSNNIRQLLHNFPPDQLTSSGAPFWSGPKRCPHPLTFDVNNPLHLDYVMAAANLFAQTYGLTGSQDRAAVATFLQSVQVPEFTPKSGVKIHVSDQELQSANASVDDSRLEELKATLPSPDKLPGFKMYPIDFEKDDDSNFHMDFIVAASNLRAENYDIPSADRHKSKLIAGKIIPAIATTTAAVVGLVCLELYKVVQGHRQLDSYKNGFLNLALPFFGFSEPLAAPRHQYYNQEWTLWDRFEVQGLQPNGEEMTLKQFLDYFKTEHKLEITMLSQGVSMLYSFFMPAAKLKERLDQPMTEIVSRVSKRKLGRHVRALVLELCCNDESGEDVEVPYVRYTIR

NCCCSc1nc2c(c(=O)n1Cc1ccccc1)C1(CCCCC1)Cc1ccccc1-2
outcome: inactive; >50 µM

CCCCCCCCCOc1ccc(C#CC(=O)O)cc1
outcome: inactive

CNc1ccccc(C(=O)C=Cc2ccc3c(c2)OCO3)c1=O
outcome: inactive; >50 µM

CN(CCC(=O)C=Cc1ccc(Cl)c(Cl)c1)CCc1ccc2c(c1)OCO2
outcome: inactive; >50 µM

CCNc1ccc(Br)cc(C(=O)/C=C/c2c(Cl)cccc2Cl)c1=O
outcome: inactive; >50 µM

CCOc1ccc2nc3cc(NC(=O)c4ccco4)ccc3c(N)c2c1
outcome: inactive; >50 µM

CCOC(=O)c1c(NC(=O)CCC(=O)O)sc(C)c1-c1ccc(CC(C)C)cc1
outcome: inactive; >50 µM

Source: PubChem BioAssay AID1347406
